# From PubChem BioAssay (NCATS)
# Inconclusive results are not listed. Values without a mark were called inactive. Calls follow the shape of the dose curve; as a rule, active = well fitted inhibition curve with a large enough effect; inconclusive = small, poorly fitted or top-dose-only effect; inactive = flat fitted curve, though single readings scatter.
# Target: Calcium and integrin-binding protein 1 (Homo sapiens) (UniProt Q99828)
# Assay: Primary qHTS for Identification of Calcium Integrin Binding Protein 1 (CIB1) Competitor (AID 1508620);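 also: GST tagged CIB1 binding a fluorescein labelled alphaIIb integrin peptide tracer; top concentration of the series differs between compounds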
# Details: CIB1-GST / FITC-alphaIIb peptide fluorescence polarization; series mostly up to 114 µM; activity change, negative = inhibition: at the top concentration
# How it was run: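 CIB1-GST (1 uM final) and compound incubated 15 min at room temperature before adding FITC-alphaIIb peptide tracer (100 nM final). Competition for binding read by fluorescence polarization (ex 480, em 540) after another 15 min at room temperature.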
# % is scaled to controls: 0 for no effect and ±100 for the full control effect.
# Calcium and integrin-binding protein 1 (Homo sapiens), sequence (Q99828 whole entry, looked up): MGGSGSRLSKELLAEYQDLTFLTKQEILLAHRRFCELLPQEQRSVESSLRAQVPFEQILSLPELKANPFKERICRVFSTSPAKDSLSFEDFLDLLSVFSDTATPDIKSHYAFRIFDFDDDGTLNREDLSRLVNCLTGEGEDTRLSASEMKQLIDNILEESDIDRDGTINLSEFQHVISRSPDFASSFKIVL
row,Structure (SMILES),"activity change, negative = inhibition"
1,C=C1CCCC2(C)CCC(C(C)(C)OC3OC(C)C(O)C(O)C3OC(=O)/C(C)=C\C)CC12 (stereo not drawn),-15.8% [at 57.7 µM]
2,COc1ccncc1C(=O)NC(=O)Nc1ccc(-c2ccccc2)c(C(F)(F)F)c1,0.229%
3,CN(CC1COCCO1)S(=O)(=O)Nc1ccc2ccc3ncc(-c4cnn(C)c4)cc3c(=O)c2c1 (stereo not drawn),-16.2%
4,COc1cccc(CN(C(=O)CC(C)(C)C)[C@H]2C[C@H](C(=O)N3CCNCC3)N(Cc3ccc4c(c3)OCO4)C2)c1,2.57%
5,C=C1C(=O)OC2/C=C(\CO)CC/C=C(\C=O)C(O)C(OC(=O)C(C)CC)C12 (stereo not drawn),-6.73% [at 57.7 µM]
6,C=C1C(=O)O[C@@H]2C[C@@]3(C)CCCC(=C)[C@]3(O)C[C@H]12,-0.519%
7,CNS(=O)(=O)c1ccccc1Nc1nc(Nc2ccc(N3CCN(C)CC3)cc2OC)ncc1Br,-12.5%
8,C=C1CCN([C@H](C)[C@](O)(Cn2cncn2)c2ccc(F)cc2F)CC1,2.87%
